FMDV antiviral – antivirals against foot and mouth disease virus; FMDV antiviral cell-based qHTS; Potency, µM (doses to about 57.9 µM), for inactives: at the highest dose activity change, negative = inhibition, usual class: inhibitors; 410,000 tested, 1.2% active; AID 1159524; calls by dose curve; tested in HEK293T cells; also: read-out not given here; potency is read from the fitted curve at half-maximal effect; nearly all actives have a fitted effect of over 45% in size
Lassa entry inh – Lassa virus entry inhibition; Potency, µM (series often up to 37.9 µM), for inactives: at the highest dose activity change, negative = inhibition, usual class: inhibitors; Lassa virus pseudotype entry inhibition, cell reporter; 300,000 tested, 1.2% active; AID 540256; calls by dose curve; tested in HEK293 cells; also: potency is read from the fitted curve at half-maximal effect; nearly all actives have a fitted effect of over 50% in size
HCMV inh – inhibitors of human cytomegalovirus | activity change, negative = inhibition, % at 57.5 µM | 410,000 tested, 4.5% active | HFF cells, HCMV-luciferase reporter, 72 h; stronger effect = lower value; in the data active = activity change below about -60%; inconclusive = no clear call, values can overlap the other calls; inactive = above about -39%
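Two-dose cell screen: HFF monolayers treated with compounds and infected with luciferase-expressing HCMV at 1 PFU/cell, 72 h at 37C, then lysed for luciferase measurement.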
Marburg entry inh – inhibitors of Marburg virus binding or cell entry; Marburg virus pseudotyped entry inhibition, cell reporter; Potency, µM (top dose mostly 37.8 µM), without a hit: at the highest dose activity change, negative = inhibition, hits mostly inhibitors; 300,000 tested, 1.8% active; calls by dose curve; tested in HEK293 cells; also: potency is read from the fitted curve at half-maximal effect
* hit, by the source's call; ? = inconclusive; · = not tested or not shown; [ ] = remark or other dose. A selection: hits, their analogues and other compounds. The true share with any hit is near 6.2%. % is scaled to controls: 0 for no effect and ±100 for the full control effect.

SMILES	FMDV antiviral	Lassa entry inh	HCMV inh	Marburg entry inh
COc1ccc(CCN2C(=O)c3[nH]nc(-c4ccccc4O)c3C2c2cccc(O)c2)cc1OC (stereo not given)	-25.3%	?	90.1	6.6%
COc1cccc2sc(N3CCN(C(=O)CS(=O)(=O)c4ccc(Cl)cc4)CC3)nc12	?	?	-35.0	·
CCN(C1=NS(=O)(=O)c2ccccc21)N(CC)S(=O)(=O)c1ccc(C)cc1	?	·	-68.7*	·
CN1CCC(N(C)C(=O)/C=C/c2cn(-c3ccccc3)nc2-c2cccs2)CC1	-27.2%	?	-110.8*	?
COc1ccc(C2CC(=O)C3=C(C2)NC(C)=C(C#N)C3c2ccc(N(C)C)cc2)cc1 (stereo not given)	-14.2%	12.6µM*	2.5	?
COP(=S)(OC)Oc1ccc([N+](=O)[O-])cc1	22.4µM*	·	·	·
O=C(C=P(c1ccccc1)(c1ccccc1)c1ccccc1)c1ccccc1-c1ccccc1C(=O)C=P(c1ccccc1)(c1ccccc1)c1ccccc1	20µM*	2.24µM*	-98.4*	?
Cc1ccc(Nc2nc(OC(C(F)(F)F)C(F)(F)F)nc(N3CCOCC3)n2)cc1	?	11.0%	-1.0	1µM*
CCOc1ccc(CN(C)C(=O)CCl)cc1	25.1µM*	?	-29.6	11.2µM*
N/C(=N\OC(=O)c1ccc([N+](=O)[O-])cc1Cl)c1ccccn1	15.8µM*	?	-72.1*	?
CCN1C(=S)NC(c2ccccc2)C(C(=O)OC)=C1C (stereo not given)	·	·	·	-2.3%[14.2 µM]
O=C(Nc1ccc2oc(-c3ccccc3)nc2c1)c1cc(-n2cnnc2)ccc1Cl	14.4%	?	-2.8	-13.8%
COC(=O)c1ccc(NC(=O)c2ccc(CN3CCOCC3)cc2)cc1	22.4µM*	-22.1%[14.3 µM]	-28.3	?
CCN(C(=O)C1CCC(CNS(=O)(=O)c2cccc3nsnc23)CC1)c1cccc(C)c1 (stereo not given)	?	?	-16.7	?
COCC#Cc1ccc2c(c1)O[C@H](CN(C)C(=O)c1ccccc1)[C@@H](C)CN([C@H](C)CO)S2(=O)=O	·	·	-6.0	·
N#CC(=C1C=CC(=NO)C(Cl)=C1)c1ccccc1	-4.9%	·	-98.1*	·
COc1ccc(CNC(C)C2COc3ccccc3O2)c(OC)c1 (stereo not given)	-22.7%	1.7%	-8.2	11.2µM*
Cc1nc(Cl)c(C(=O)NC(=O)Nc2cccc(C(F)(F)F)c2)c(C)c1[N+](=O)[O-]	22.4µM*	?	-39.1	?
CCc1nc2c(OCc3ccc(OC)cc3)cccn2c1N(C)C(=O)C(C)C	-11.0%	·	-22.4	·
COc1ccc(OC)c(-c2noc(N3CCN(c4cccc(C(F)(F)F)c4)CC3)n2)c1	-2.1%	-9.9%[46.1 µM]	-35.6	·
CCOC(=O)C1=C(CNCc2ccccc2)NC(=O)NC1c1ccc(C)cc1 (stereo not given)	-21.6%	-16.3%[46.1 µM]	-69.7*	-24.0%[46.1 µM]
CC(C)(C)OC(=O)NCCCC[C@@H](C(=O)NCCCCCCCCCCC(=O)N1CCN(C(=O)OC(C)(C)C)CC1)n1cc(CCCC(=O)O)nn1	-21.2%	·	-13.8	·
Cc1ccc(-n2c(COc3ccccc3)nnc2SCC(=O)O)cc1	11.8%	·	-3.8	·
Cc1ccc2cccc(S(=O)(=O)N3CCCc4ccccc43)c2n1	-4.7%	·	-65.0*	·
O=C1CN(C(=O)CSc2nncs2)c2ccccc2N1	60.3%	6.2%[46.1 µM]	-14.3	?
SMILES	FMDV antiviral	Lassa entry inh	HCMV inh	Marburg entry inh
COc1cccc(CNCCSc2nnnn2C)c1OCc1ccc(Cl)cc1	0.0%	-1.0%[46.1 µM]	?	10µM*
COc1ccc(/C=N/NC(=O)c2sccc2C)c2ccccc12	35.5%	·	-62.2*	·
Cc1cc(C)c(NC(=O)CSc2nc3ccccc3c3nc(CCn4cncc4C)nn23)c(C)c1	-4.7%	-20.7%[46.1 µM]	?	·
Cn1cc(S(=O)(=O)N2CCCC2)cc1C(=O)Nc1ccc(C(F)(F)F)cc1	-23.3%	-14.5%[46.1 µM]	?	·
COc1ccccc1N1CCN(c2nc(CNC(=O)C3CC34CCCC4)nc3ccccc23)CC1 (stereo not given)	-7.2%	·	·	·
O=C(c1ccco1)N1CCC[C@@]2(CCN(c3cccc(-c4ccccc4)c3)C2)C1	-12.6%	·	·	·
Cc1ccc(C(=O)N2C(=O)C(c3ccccc3)Oc3ccccc32)cc1 (stereo not given)	7.2%	?	-31.6	7.94µM*
Cc1ccnc2c1ccc1ccccc12	12.9%	·	-5.9	·
Cc1[nH]n2c(=O)cc(C(C)(C)C)nc2c1-c1ccccc1	-24.8%	10µM*	-61.6*	?
Cc1cc(C)cc(N(CCC(=O)O)S(=O)(=O)c2ccc(Cl)cc2)c1	-3.8%	7.3%	-69.2*	-5.0%
Cc1ccc(NC(=O)c2cccc(NC(=O)N3CCSc4ncccc43)c2)cc1F	3.3%	-4.7%[46.1 µM]	0.0	·
CC(Oc1ccc(Br)cc1)C(=O)NC1CCN(Cc2ccccc2)CC1 (stereo not given)	-28.1%	-30.8%	-27.6	12.6µM*
Cc1cccc(C)c1OCc1nc2c3cnn(-c4cccc(F)c4)c3ncn2n1	-3.8%	21.3%[46.1 µM]	10.0	15.5%[46.1 µM]
COc1ccccc1CCNC(=O)c1cc(-c2ccccn2)nc2ccccc12	-22.6%	-7.8%	-7.3	-32.0%
COc1ccc(C(=O)Nc2nnc(S(=O)(=O)N(CC(C)C)c3ccc(C)cc3)s2)cc1OC	?	?	-38.7	·
C#CCn1c(=NC(=O)c2ccc(S(=O)(=O)N3CCc4ccccc4C3)cc2)sc2cc(S(N)(=O)=O)ccc21	-19.0%	9.2µM*	·	14.1µM*
O=C(NCc1cccs1)c1ccc(Cn2c(SCc3cccc(F)c3)nc3cccnc32)cc1	-6.9%	?	-70.0*	·
Nc1nc(F)nc2c1ncn2[C@@H]1O[C@H](CO)[C@@H](O)[C@@H]1O	-18.3%	?	·	1.9%
COc1ccccc1Cc1nc2ccccc2nc1SCC(=O)NCc1ccc(C)cc1	2.2%	10.5%[46.1 µM]	16.7	·
Cc1ccc2nc(NC(=O)CSCC(=O)OCC(=O)c3ccccc3)sc2c1	?	5.8µM*	-27.9	?
S=c1[nH]nc(-c2ccccc2)n1Cc1ccccc1	-15.9%	11.0%	23.2	7.8%
CCOC(=O)C1CCN(C(=O)Cn2nc(C)n3c(cc4sccc43)c2=O)CC1	0.0%	·	-14.6	-4.0%[46.1 µM]
Cc1ccc(C(=O)COC(=O)C(Cc2c[nH]c3ccccc23)NC(=O)c2ccc(C(C)(C)C)cc2)cc1 (stereo not given)	20.5%	?	0.0	·
CCCc1c(C(=O)N/N=C(\C)c2ccc(O)cc2)nnn1-c1nonc1N	-13.8%	·	?	·
Cc1cccc(NC(=O)CSc2cn(CC(=O)N3CCC(C)CC3)c3ccccc23)c1C	-17.2%	29.4%[46.1 µM]	49.3	·
SMILES	FMDV antiviral	Lassa entry inh	HCMV inh	Marburg entry inh
COc1ccc2oc3cc(C)[n+]([O-])c(-c4ccc(Br)cc4)c3c2c1	31.6µM*	?	-84.3*	-27.6%
COc1ccc(CNC(=O)C2CCCN(S(=O)(=O)N(C)c3ccc(F)cc3)C2)cc1OC (stereo not given)	12.6µM*	-8.9%[46.1 µM]	?	·
C/C(=N\NC(=O)c1n[nH]c2c1CCC2)c1cccs1	41.0%	-22.2%	-91.0*	-4.3%[46.1 µM]
CCOC(=O)[C@]12Cc3c(cc(OC)c(OC)c3OC)[C@H]1N(C)C(=O)c1ccccc12	-24.4%	·	-38.7	·
CC(=O)Nc1ccc(S(=O)(=O)Oc2ccccc2N2C(=O)C3C4CCC(C4)C3C2=O)cc1 (stereo not given)	-23.2%	2.82µM*	-34.2	10µM*
COc1cc(C(=O)Nc2nc(-c3ccc(C)cc3)cs2)ccc1OCC(=O)N1CCOCC1	22.4µM*	6.5%	-30.3	-2.4%
CCOC(=O)c1ccc(NC(=O)c2nc(SCc3ccccc3F)ncc2Cl)cc1	-17.3%	4.9%[46.1 µM]	22.5	7.4%[46.1 µM]
CCN(CC(=O)Nc1cc(Cl)ccc1C)c1ncnc2sc(C)c(C)c12	-12.7%	0.5%	-78.4*	?
Cc1ccc(-n2nc3c(N4CCC(C(=O)NCc5ccccc5C)CC4)nnc(C)c3c2C)cc1	-17.5%	·	·	·
CCN(CC(=O)Nc1c(F)cccc1F)C(=O)c1ccc(OC)c(S(=O)(=O)NC2CCCC2)c1	34.5%	·	-71.6*	·
CN(C)CC/C=C1\c2ccccc2COc2ccccc21	-19.4%	?	-9.6	3.98µM*
O=C(O)CCCC(=O)OCCCc1cc2ccccc2c(=O)o1	·	·	-3.1	·
O=C(Nc1nnc(SCc2ccc(F)cc2)s1)c1cccnc1Cl	-12.9%	-17.7%[46.1 µM]	17.8	6.5%[46.1 µM]
